Compound activity: PubChem BioAssay, SRMLSC
This is a sample that favours compounds with a hit; in the whole collection about 6.3% have one here.
DPM-DC inhibit – inhibitors of Streptococcus pneumoniae diphosphomevalonate decarboxylase. 65,000 compounds, 0.49% hits. calls only at 10 µM. purified DPM-DC, PK/LDH coupled NADH fluorescence;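 active = the 320 compounds with the highest percent inhibition in the single-dose primary screen, excluding strongly autofluorescent ones, cut at about 32% in these data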;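 note: kinetic rate of NADH fluorescence loss reporting ADP formed by the decarboxylase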
Abs 340nm – compound absorbs light at 340 nm. compound absorbance at 340 nm, fold over control. fold change at 10 µM. 65,000 tested, under 10 active. AID 708;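 active = at 10 µM dose, initial 340 nm absorbance at least 2 fold that of control wells; inactive = change under 2 fold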;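 note: initial absorbance extrapolated from kinetic A340 decline of NADH oxidation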
MK inhibit – S. pneumoniae mevalonate kinase inhibition; purified MK, PK/LDH-coupled NADH absorbance 340 nm; inhibition, % at 10 µM; 65,000 compounds, 0.48% hits; AID 555;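 active = ranked among the strongest by inhibition in the single 10 µM screen, a fixed top-ranked set picked for dose follow-up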
NADH enzymes – blocks coupling enzymes of NAD/NADH assays | coupled PK/LDH NADH assays, four targets | IC50, µM (highest dose often 10 µM) | 65,000 compounds, 0.02% hits | AID 774;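 active = single-dose screening hits from any of four coupled enzyme assays that gave an IC50 when retested across doses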;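 note: the DPM-DC format reads NADH fluorescence rather than 340 nm absorbance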
Spn PMK inh – blocks S. pneumoniae phosphomevalonate kinase; inhibition, % at 10 µM; purified PMK, PK/LDH-coupled NADH absorbance 340 nm; 65,000 compounds, 0.49% hits; AID 539;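 active = top-ranked compounds by inhibition in the single 10 µM screen, taking a fixed number of the strongest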
Fluor 339 460 – intrinsic fluorescence of library compounds, ex339/em460 – biochemical, MLSMR library, data from DPM-DC assay, artefact control, profiling panel; compound autofluorescence, ex339/em460 nm, NADH buffer; hits give high values; 1 = no-compound wells, NADH background; fluorescence fold increase at 10 µM; 65,000 compounds, 5.5% hits; AID 709;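 active = at 10 µM, mean starting fluorescence two-fold or more over control wells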;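 note: signal is the first read of a kinetic run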
Of the large screens only hits and unclear results are named; the others gave an inactive call.

Cc1nn(CCc2nn[nH]n2)c2nc(C(F)(F)F)cc(C(F)(F)F)c12	Fluor 339 460 5 (not shown: DPM-DC inhibit)
CCC(C)(C)NC(=O)C(c1cccc(OC)c1)N(C(=O)c1ccn[nH]1)c1cccc(OC)c1 (stereo not given)	none
CCn1c(=O)cc(SCC(=O)Nc2ccccc2N2CCN(C)CC2)c2ccccc21	none
CCc1cc(=O)oc2cc(OCC(=O)N(CC)CC)c(Cl)cc12	none
COc1cc(NC(=O)CN2C(=O)c3ccccc3S2(=O)=O)c(OC)cc1Cl	none
COCCn1c(=N)c(C(=O)NCCc2ccccc2)cc2c(=O)n3cccc(C)c3nc21	Fluor 339 460 2.5 (not shown: DPM-DC inhibit)
CCOC(=O)C1CCN(Cc2ccc(F)c(Br)c2)CC1	MK inhibit 51.0
C=CCn1c(=O)c(C#N)cc2c(=O)n3ccccc3nc21	Fluor 339 460 4.77 (not shown: DPM-DC inhibit)
CCOC(=O)c1oc2cccc(OCC(O)CNC(C)C)c2c1C (stereo not given)	Fluor 339 460 3.59 (not shown: DPM-DC inhibit)
CNc1oc(-c2ccc(Cl)cc2)nc1C#N	Fluor 339 460 2.38 (not shown: DPM-DC inhibit)
CCOC(=O)c1sc2nc(NC(=O)C3CCCCC3)sc2c1C	none
O=C(c1ccco1)N1CCN(c2ncnc3c2[nH]c2ccc(Br)cc23)CC1	none
Cc1ccc(C)c(N(CC(=O)NC2CCCC2)C(=O)CCCC(=O)Nc2ccccn2)c1	Spn PMK inh 48
COc1cc2cc(CN(CCN3CCCC3)C(=O)Nc3ccc(F)cc3)c(=O)[nH]c2cc1OC	Fluor 339 460 3.1 (no result: MK inhibit)
O=C(O)c1ccccc1NCc1ccncc1	Fluor 339 460 2
CCN(CC)CCNc1nc(-c2ccco2)c2c(c1C#N)CC(C)(C)OC2	Fluor 339 460 2.3 (not shown: DPM-DC inhibit)
Cc1occc1-c1nnc(SCC(=O)NC(C)(C)C)n1C(C)c1ccccc1 (stereo not given)	none
COCCNC(=O)C1CCCN(c2nn3c(=O)cc(C)nc3s2)C1 (stereo not given)	Spn PMK inh 33
Cc1csc(NC(=O)CSc2nnc3ncccn23)n1	none
CN(C)CCNC(=O)c1ccc2c(c1)N(Cc1ccc(F)cc1)CCS2	Fluor 339 460 2 (not shown: DPM-DC inhibit)
O/N=C1/CCc2nonc2/C1=N/O	none
CCOC(=O)Nc1nnc(-c2ccccc2OC)s1	Fluor 339 460 2.8 (not shown: DPM-DC inhibit)
Clc1ccc(N2CCN(c3ncnc4c3oc3ccccc34)CC2)cc1	Fluor 339 460 3.7 (not shown: DPM-DC inhibit)
O=c1c2cc(N3CCOCC3)ccc2[nH]c(=S)n1Cc1ccco1	Fluor 339 460 3.5
COc1ccc(-c2nnc(-c3ccc(N(C)C)cc3)o2)cc1	Fluor 339 460 2.1 (not shown: DPM-DC inhibit)
O=C1CCCC2=C1C1(CCCC1)N=C(Nc1nc3ccccc3s1)N2	Fluor 339 460 2
O=C(CN1C2CCC1CC(NC(=O)Nc1ccccc1)C2)NCc1ccco1 (stereo not given)	none
Cn1nc(-c2ccc(Cl)cc2)c2cc(C(=O)NC3CC3)sc21	Fluor 339 460 2.1 (not shown: DPM-DC inhibit)
CCN(CC)C(=O)C1CCCN(Cc2ccccc2C(F)(F)F)C1 (stereo not given)	MK inhibit 45.0
CCOC(=O)c1c(CN2CCN(CCO)CC2)n(C)c2cc(Br)c(OC)cc12	none
O=C(Nc1ccc(N2CCOCC2)cc1)C1CC1	none
O=c1n(-c2ccccc2)c(=O)n(Cc2ccccn2)n1Cc1ccccn1	none
Cc1c(NS(=O)(=O)c2ccc3c(c2)CCN3C(=O)C2CC2)c(=O)n(-c2ccccc2)n1C	none
Cc1cccc(Cc2c(C)nc3c(C(=O)NCc4ccco4)cnn3c2C)c1	Fluor 339 460 3.85
COCCCn1c(=N)c(C(=O)NCc2ccc3c(c2)OCO3)cc2c(=O)n3cccc(C)c3nc21	none
COc1cccc(-c2nnc(NC(=O)c3ccc(S(=O)(=O)N4CC(C)OC(C)C4)cc3)o2)c1 (stereo not given)	none
O=C(Cn1c(C(=O)N2CCN(C3CCCC3)CC2)cc2sccc21)c1ccccc1	none
CCOC(=O)c1ccc2[nH]c3c(c2c1)CN(C)CC3	none
COc1ccc2[nH]c(=O)c(CN(C)C(=O)C3CCCCC3)cc2c1	Fluor 339 460 3.5 (not shown: DPM-DC inhibit)
Cc1nnc2sc(-c3ccncc3)nn12	none
O=c1[nH]c2cc3c(cc2cc1C(c1nnnn1Cc1ccccc1)N1CCN2CCCC2C1)OCCO3 (stereo not given)	Fluor 339 460 4.66 (not shown: DPM-DC inhibit)
CC(C)COc1ccc(-c2nnc(-c3ccncc3)o2)cc1	Fluor 339 460 2.4
CCN1C(=O)CC(c2ccco2)Sc2ccccc21 (stereo not given)	none
CCCS(=O)(=O)N1CCCC(C(=O)N2CCN(C(=O)OCC)CC2)C1 (stereo not given)	none
COc1ccc(-n2c(SCC(N)=O)nnc2-c2ccccc2F)cc1	none
COC(=O)C1=C(N)OC2=C(C(=O)CC(C)(C)C2)C1c1ccoc1 (stereo not given)	none
Cc1ccc(C2CC(C(F)(F)F)n3nc(C(=O)NCC4CCCO4)cc3N2)cc1 (stereo not given)	none
O=C(Nc1nnc(-c2ccccc2Cl)o1)c1cccnc1	none
O=c1c(-c2ccc(Cl)cc2)coc2c(CN3CCOCC3)c(O)ccc12	Fluor 339 460 2.2 (not shown: DPM-DC inhibit)
CSc1ccc(-c2c(C#N)c(N)nc3c2CCCC3)cc1	Fluor 339 460 3.7 (not shown: DPM-DC inhibit)
Cc1cc(=O)oc2cc(OCC(O)CN3CCN(c4ccccc4)CC3)ccc12 (stereo not given)	Fluor 339 460 3.4
O=C(c1nnc(-c2ccncc2)o1)c1ccccc1Cl	none
CC(=O)c1cc2c(O)c(O)ccc2o1	none
O=C(O)C1CCN(C(=O)COc2ccc3c4c(c(=O)oc3c2)CCC4)CC1	Fluor 339 460 3.2
COc1cccc2[nH]c3c(N4CCCCC4)ncnc3c12	Fluor 339 460 3.7 (not shown: DPM-DC inhibit)
CC(C)Cc1nc(N2CCN(C(=O)Cc3ccccc3)CC2)c(C#N)c2c1COC(C)(C)C2	none
CCOC(=O)N1CCN(C(=O)c2cnn(-c3ccccc3)c2NC(=O)c2ccccc2F)CC1	none
CCOc1ccc(-c2nc(C#N)c(NCC(C)C)o2)cc1	Fluor 339 460 2.4 (not shown: DPM-DC inhibit)
O=C(CNc1ccc(Oc2ccccc2)cc1)N1CCOCC1	none
Cc1ccc(OCCn2c(C)c(/C=N/n3cnnc3)c3ccccc32)cc1	DPM-DC inhibit active
Cc1cc2nn(-c3cccc4ccccc34)nc2cc1N	Fluor 339 460 3.6 (not shown: DPM-DC inhibit)
O=S(=O)(NC1CC1)c1ccc(S(=O)(=O)N2CCCC3(CCCCC3)C2)cc1	none
O=c1[nH]c(-c2ccccc2O)nc2c1CCCC2	Fluor 339 460 3.3
CC1(C)Cc2nc3oc4c(NCc5ccccc5)ncnc4c3cc2CO1	Fluor 339 460 3.8 (not shown: DPM-DC inhibit)
O=c1[nH]c2cc3c(cc2cc1CN(Cc1nnnn1CC1CCCO1)C1CCCCC1)OCO3 (stereo not given)	none
CCOC(=O)C(C)(C)Sc1nc2c(cnn2-c2ccc(Cl)cc2)c(=O)[nH]1	none
O=C(c1noc2c1CCCC2)N1CCCCC1	DPM-DC inhibit active
COc1cc2cc(CN(C(=O)Nc3ccccc3)C3CCCC3)c(=O)[nH]c2cc1OC	Fluor 339 460 3.2 (not shown: DPM-DC inhibit)
COC(=O)c1[nH]c2ccc(C)cc2c1NC(=O)CN1CCN(c2ccc(F)cc2)CC1	Fluor 339 460 2.23
COc1cc(Cn2c(C(=O)O)cc3sccc32)cc(OC)c1OC	none
CCOc1cc(NC(=O)c2cnccn2)c(OCC)cc1NC(=O)c1ccc(OC)cc1	none
c1ccc2c(c1)nc(N1CCOCC1)c1c3ccccc3[nH]c21	Fluor 339 460 3.6 (not shown: DPM-DC inhibit)
